The results in this text go back to PMC7862700, “An all-to-all approach to the identification of sequence-specific readers for epigenetic DNA modifications on cytosine”.

What all share (test): DAPPL (digital affinity profiling via proximity ligation, sequencing); 10 mM Tris-HCl pH 7.5, 50 mM NaCl, 1 mM DTT, 4% glycerol, room temperature, 30 min; GST-TFs on glutathione beads, 16-mer random dsDNA library, 0.1% formaldehyde crosslink after washing; high values mean tight binding
In one experiment the target is T1, FLI1 (Homo sapiens, UniProt Q01543 1-452).
T1 sequence: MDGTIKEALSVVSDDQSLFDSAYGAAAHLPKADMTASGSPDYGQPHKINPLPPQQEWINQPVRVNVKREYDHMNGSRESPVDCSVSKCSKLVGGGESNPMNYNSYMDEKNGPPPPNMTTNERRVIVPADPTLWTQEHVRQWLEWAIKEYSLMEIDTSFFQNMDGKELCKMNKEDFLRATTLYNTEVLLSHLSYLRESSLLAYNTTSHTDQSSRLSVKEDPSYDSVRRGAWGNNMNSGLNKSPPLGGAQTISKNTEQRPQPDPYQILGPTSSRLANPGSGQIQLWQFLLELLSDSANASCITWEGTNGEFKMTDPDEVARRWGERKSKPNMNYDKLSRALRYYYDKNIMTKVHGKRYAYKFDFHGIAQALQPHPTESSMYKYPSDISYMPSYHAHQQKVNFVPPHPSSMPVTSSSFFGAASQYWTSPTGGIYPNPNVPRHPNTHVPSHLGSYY
Conditions: protein: recombinant; tags: N-terminal GST; dsDNA, one strand shown. In outline:
(§1)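 Binding signal is each hexamer's read frequency for a factor divided by its frequency in the tag-only sample. The factors were GST-fused human transcription factors from yeast, captured on glutathione beads, DNA-barcoded and pooled with that sample. Pools were incubated with 200 nmole of a random double-stranded 16-mer DNA library in Tris/NaCl/DTT/glycerol buffer at room temperature for 30 min, then washed, crosslinked with 0.1% formaldehyde, proximity-ligated with BsaI/T4 ligase (1 h, 37 °C), PCR-amplified and sequenced on an Illumina NextSeq500.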

Another experiment concerns the target T2, ELK1 (Homo sapiens, UniProt P19419 1-428).
T2 sequence: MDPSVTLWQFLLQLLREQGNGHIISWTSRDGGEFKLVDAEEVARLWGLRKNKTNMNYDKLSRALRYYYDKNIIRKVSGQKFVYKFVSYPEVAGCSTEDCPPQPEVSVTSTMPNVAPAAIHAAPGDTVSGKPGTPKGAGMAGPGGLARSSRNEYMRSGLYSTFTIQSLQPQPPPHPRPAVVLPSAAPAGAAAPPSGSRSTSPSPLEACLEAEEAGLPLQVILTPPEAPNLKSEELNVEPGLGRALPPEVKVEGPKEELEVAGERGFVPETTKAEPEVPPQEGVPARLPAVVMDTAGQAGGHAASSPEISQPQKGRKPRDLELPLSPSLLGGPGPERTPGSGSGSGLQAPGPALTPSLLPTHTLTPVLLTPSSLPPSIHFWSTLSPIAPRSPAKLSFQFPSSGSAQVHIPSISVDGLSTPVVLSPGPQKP
The note with it: protein: recombinant; tags: N-terminal GST; dsDNA, one strand shown. In outline:
as §1

Another experiment has as its target T3, GABPA (Homo sapiens, UniProt Q06546 1-454).
T3 sequence: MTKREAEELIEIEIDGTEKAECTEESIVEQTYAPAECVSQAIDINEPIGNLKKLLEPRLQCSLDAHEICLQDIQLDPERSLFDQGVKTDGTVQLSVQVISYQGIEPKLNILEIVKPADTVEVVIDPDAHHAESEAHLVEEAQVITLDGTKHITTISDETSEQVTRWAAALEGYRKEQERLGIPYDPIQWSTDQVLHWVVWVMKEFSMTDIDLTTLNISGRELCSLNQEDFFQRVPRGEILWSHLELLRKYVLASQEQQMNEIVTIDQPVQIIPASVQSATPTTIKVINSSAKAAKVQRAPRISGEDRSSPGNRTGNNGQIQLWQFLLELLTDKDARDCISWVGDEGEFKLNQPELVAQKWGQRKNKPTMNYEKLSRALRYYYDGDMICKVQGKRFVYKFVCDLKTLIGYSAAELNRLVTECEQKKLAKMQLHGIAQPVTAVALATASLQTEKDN
Conditions: protein: recombinant; tags: N-terminal GST; dsDNA, one strand shown. A digest of the protocol:
as §1

In a further experiment the target is T4, ERG (Homo sapiens, UniProt P11308 1-479).
T4 sequence: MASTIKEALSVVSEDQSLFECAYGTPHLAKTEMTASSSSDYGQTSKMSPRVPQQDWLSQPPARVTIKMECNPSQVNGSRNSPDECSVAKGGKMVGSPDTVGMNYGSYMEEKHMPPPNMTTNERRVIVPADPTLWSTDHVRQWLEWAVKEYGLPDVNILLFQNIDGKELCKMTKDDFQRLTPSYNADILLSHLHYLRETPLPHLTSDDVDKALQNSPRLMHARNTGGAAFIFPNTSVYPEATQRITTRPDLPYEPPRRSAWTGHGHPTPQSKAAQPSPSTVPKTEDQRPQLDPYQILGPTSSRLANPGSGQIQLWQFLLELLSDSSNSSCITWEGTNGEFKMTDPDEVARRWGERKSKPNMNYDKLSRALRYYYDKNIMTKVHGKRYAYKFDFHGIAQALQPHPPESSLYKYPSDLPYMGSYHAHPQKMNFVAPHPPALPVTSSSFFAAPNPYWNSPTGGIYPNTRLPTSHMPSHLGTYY
The note with it: protein: recombinant; tags: N-terminal GST; dsDNA, one strand shown. A digest of the protocol: as §1

Another experiment deals with ELF1 (Homo sapiens, UniProt P32519 1-619). The note with it: protein: recombinant; tags: N-terminal GST; dsDNA, one strand shown. In outline: as §1
The target of the next experiment is T5, EHF (Homo sapiens, UniProt Q9NZC4 1-300).
T5 sequence: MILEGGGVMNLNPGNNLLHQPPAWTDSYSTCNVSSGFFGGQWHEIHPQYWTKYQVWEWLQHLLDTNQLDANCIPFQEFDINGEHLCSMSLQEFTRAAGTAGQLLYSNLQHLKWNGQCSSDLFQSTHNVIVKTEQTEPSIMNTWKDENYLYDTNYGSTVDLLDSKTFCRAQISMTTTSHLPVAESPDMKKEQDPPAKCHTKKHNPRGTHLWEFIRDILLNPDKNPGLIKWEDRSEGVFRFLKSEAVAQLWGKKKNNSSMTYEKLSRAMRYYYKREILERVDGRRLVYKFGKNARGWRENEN
Conditions: protein: recombinant; tags: N-terminal GST; dsDNA, one strand shown. A digest of the protocol:
as §1

A further experiment addresses SPI1 (Homo sapiens, UniProt P17947 1-270). Conditions: protein: recombinant; tags: N-terminal GST; dsDNA, one strand shown. In outline:
as §1

The next experiment addresses SPIB (Homo sapiens, UniProt Q01892 1-262). The note with it: protein: recombinant; tags: N-terminal GST; dsDNA, one strand shown. A digest of the protocol: as §1
The target of a further experiment is T6, ELK3 (Homo sapiens, UniProt P41970 1-407).
T6 sequence: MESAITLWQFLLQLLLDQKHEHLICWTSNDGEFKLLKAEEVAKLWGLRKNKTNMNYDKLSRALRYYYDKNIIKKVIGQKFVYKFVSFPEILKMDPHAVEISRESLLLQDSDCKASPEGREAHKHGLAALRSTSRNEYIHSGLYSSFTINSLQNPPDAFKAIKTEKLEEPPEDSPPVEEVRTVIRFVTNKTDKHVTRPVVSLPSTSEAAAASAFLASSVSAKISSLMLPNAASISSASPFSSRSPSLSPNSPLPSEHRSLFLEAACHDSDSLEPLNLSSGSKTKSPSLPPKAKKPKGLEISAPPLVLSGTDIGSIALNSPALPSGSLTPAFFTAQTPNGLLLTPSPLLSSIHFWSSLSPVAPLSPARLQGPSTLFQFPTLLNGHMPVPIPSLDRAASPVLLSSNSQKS
Conditions: protein: recombinant; tags: N-terminal GST; dsDNA, one strand shown. A digest of the protocol:
as §1

For a further experiment, the target named is T7, FEV (Homo sapiens, UniProt Q99581 1-238).
T7 sequence: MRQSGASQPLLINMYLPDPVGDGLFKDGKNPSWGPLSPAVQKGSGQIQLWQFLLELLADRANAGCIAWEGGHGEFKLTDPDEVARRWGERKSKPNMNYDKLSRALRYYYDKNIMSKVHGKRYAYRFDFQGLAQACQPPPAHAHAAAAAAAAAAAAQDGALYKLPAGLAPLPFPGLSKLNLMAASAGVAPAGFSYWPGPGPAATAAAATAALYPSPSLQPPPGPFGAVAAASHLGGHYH
The note with it: protein: recombinant; tags: N-terminal GST; dsDNA, one strand shown. In outline: as §1

The next experiment has as its target ETV5 (Homo sapiens, UniProt P41161 1-510). Conditions: protein: recombinant; tags: N-terminal GST; dsDNA, one strand shown. In outline: as §1
Another experiment deals with HSF1 (Homo sapiens, UniProt Q00613 1-529). The note with it: protein: recombinant; tags: N-terminal GST; chain copies: 3; dsDNA, one strand shown. In outline:
as §1

The next experiment deals with T8, SPIC (Homo sapiens, UniProt Q8N5J4 1-248).
T8 sequence: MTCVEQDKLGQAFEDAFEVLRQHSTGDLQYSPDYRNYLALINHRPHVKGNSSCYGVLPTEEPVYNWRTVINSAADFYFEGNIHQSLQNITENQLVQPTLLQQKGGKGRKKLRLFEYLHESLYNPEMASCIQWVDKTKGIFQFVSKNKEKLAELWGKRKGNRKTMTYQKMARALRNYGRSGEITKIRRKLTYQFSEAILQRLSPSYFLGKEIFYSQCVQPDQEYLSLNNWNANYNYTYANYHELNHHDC
The note with it: protein: recombinant; tags: N-terminal GST; dsDNA, one strand shown. In outline:
as §1

A further experiment deals with ELF4 (Homo sapiens, UniProt Q99607 1-663). Conditions: protein: recombinant; tags: N-terminal GST; dsDNA, one strand shown. In outline:
as §1

A further experiment deals with T9, ELK4 (Homo sapiens, UniProt P28324-2 1-405).
T9 sequence: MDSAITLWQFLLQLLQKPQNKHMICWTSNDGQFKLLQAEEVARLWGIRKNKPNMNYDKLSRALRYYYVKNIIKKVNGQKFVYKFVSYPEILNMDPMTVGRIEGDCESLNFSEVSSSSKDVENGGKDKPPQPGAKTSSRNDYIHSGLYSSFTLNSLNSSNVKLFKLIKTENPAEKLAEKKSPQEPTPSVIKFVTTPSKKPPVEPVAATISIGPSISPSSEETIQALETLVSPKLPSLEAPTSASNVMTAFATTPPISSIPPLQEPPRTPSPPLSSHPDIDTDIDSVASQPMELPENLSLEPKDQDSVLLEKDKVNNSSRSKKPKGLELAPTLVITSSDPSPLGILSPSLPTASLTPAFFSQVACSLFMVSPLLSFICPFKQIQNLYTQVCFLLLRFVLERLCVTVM
Conditions: protein: recombinant; tags: N-terminal GST; dsDNA, one strand shown. In outline:
as §1

In the next experiment the target is T10, ETV2 (Homo sapiens, UniProt O00321 1-342).
T10 sequence: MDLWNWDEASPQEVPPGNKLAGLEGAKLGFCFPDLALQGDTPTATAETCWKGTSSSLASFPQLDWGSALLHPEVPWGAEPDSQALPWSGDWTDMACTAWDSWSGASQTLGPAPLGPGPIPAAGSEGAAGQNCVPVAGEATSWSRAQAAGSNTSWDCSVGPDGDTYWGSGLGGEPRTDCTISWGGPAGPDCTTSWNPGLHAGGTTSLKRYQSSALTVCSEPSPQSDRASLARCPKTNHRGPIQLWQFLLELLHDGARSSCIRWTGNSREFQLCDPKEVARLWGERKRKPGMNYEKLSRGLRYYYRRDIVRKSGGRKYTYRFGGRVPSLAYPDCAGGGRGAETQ
The note with it: protein: recombinant; tags: N-terminal GST; dsDNA, one strand shown. In outline:
as §1

The target of another experiment is T11, ELF3 (Homo sapiens, UniProt P78545 1-371).
T11 sequence: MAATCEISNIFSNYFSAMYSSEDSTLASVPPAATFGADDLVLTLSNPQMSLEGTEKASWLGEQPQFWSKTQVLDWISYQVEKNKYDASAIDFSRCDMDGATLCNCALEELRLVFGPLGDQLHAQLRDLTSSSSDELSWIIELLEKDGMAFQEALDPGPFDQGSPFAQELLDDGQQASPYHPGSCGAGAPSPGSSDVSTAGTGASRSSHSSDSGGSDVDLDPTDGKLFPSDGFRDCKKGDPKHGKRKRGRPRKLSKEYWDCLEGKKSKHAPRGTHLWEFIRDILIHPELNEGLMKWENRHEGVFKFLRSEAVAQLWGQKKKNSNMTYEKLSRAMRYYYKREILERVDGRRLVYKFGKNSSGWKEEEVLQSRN
The note with it: protein: recombinant; tags: N-terminal GST; dsDNA, one strand shown. In outline:
as §1

A further experiment addresses CRX (Homo sapiens, UniProt O43186 1-299). Conditions: protein: recombinant; tags: N-terminal GST; dsDNA, one strand shown. In outline:
as §1

The target in a further experiment is ETV1 (Homo sapiens, UniProt P50549 1-477). Conditions: protein: recombinant; tags: N-terminal GST; dsDNA, one strand shown. A digest of the protocol:
as §1

SPIB, sequence (Q01892 whole entry): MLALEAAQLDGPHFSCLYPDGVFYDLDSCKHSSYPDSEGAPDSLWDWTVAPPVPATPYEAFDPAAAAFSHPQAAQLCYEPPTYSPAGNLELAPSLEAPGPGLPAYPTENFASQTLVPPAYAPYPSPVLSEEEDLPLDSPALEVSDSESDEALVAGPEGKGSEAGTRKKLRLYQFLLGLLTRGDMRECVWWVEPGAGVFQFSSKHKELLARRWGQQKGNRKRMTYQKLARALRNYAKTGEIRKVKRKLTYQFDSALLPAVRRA
ETV5, sequence (P41161 whole entry): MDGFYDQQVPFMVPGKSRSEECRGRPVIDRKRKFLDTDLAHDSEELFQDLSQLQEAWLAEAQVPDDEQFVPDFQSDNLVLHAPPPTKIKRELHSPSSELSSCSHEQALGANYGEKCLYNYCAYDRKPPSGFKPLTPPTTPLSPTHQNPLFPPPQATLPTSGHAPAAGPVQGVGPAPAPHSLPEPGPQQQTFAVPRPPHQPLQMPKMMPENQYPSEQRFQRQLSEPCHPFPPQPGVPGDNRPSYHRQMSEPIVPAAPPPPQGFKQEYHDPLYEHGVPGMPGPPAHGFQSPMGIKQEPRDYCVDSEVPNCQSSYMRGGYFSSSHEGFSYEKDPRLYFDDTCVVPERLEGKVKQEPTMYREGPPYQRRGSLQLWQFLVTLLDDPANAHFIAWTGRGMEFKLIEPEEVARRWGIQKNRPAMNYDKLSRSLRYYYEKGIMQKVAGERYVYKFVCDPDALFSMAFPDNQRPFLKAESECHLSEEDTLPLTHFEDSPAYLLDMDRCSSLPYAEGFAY
ELF4, sequence (Q99607 whole entry): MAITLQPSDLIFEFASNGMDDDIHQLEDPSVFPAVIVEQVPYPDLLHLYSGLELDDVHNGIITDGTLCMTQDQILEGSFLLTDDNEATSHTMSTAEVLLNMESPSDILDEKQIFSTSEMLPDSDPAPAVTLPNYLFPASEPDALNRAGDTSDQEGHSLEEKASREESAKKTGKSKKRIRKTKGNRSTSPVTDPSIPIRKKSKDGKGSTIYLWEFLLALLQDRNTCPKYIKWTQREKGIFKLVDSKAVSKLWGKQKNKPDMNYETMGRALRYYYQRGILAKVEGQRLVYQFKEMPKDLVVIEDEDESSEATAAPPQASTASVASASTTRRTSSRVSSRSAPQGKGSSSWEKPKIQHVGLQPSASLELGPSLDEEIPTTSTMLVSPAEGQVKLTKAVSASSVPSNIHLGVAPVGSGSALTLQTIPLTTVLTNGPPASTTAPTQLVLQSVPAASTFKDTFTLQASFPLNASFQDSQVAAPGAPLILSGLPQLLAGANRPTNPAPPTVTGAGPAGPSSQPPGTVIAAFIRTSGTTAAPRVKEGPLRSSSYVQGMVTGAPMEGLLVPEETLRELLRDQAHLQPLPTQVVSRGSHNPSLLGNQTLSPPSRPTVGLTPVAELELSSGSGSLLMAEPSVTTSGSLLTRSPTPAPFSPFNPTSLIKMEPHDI
ETV1, sequence (P50549 whole entry): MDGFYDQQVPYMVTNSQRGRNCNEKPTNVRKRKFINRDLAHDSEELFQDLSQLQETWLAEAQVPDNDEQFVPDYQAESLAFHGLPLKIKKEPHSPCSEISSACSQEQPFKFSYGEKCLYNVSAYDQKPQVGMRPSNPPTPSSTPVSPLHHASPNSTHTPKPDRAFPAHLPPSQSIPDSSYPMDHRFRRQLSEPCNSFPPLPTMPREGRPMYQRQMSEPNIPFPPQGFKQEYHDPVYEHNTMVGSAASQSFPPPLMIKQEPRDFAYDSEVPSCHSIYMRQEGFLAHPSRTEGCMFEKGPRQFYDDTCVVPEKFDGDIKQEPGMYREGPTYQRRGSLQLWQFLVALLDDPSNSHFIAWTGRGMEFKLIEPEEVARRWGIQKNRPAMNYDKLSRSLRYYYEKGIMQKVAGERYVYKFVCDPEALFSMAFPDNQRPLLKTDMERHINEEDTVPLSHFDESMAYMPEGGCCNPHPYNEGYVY
CRX, sequence (O43186 whole entry): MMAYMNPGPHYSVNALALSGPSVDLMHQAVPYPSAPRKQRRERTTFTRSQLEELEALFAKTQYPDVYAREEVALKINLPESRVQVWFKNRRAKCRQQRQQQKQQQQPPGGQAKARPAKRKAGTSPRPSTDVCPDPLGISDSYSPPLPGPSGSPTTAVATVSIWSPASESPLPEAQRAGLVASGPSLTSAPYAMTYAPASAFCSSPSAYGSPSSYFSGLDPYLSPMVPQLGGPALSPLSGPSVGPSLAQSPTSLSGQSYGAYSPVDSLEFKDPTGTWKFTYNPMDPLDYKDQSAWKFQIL
ELF1, sequence (P32519 whole entry): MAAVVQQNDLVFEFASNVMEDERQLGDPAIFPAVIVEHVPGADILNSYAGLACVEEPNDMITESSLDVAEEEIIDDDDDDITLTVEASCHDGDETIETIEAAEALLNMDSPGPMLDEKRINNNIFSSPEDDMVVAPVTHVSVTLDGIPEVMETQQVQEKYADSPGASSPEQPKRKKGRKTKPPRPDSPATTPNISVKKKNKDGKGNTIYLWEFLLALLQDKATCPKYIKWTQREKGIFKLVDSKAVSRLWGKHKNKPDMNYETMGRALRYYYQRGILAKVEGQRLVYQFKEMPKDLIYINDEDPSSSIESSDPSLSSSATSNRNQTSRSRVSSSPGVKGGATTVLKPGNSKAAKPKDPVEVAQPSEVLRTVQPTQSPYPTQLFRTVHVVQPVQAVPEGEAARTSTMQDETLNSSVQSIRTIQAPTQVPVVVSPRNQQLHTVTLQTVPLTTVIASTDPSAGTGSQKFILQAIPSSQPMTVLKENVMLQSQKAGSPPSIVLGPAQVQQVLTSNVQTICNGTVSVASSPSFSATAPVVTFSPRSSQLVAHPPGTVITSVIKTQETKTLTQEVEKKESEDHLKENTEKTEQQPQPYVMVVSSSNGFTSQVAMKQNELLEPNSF
HSF1, sequence (Q00613 whole entry): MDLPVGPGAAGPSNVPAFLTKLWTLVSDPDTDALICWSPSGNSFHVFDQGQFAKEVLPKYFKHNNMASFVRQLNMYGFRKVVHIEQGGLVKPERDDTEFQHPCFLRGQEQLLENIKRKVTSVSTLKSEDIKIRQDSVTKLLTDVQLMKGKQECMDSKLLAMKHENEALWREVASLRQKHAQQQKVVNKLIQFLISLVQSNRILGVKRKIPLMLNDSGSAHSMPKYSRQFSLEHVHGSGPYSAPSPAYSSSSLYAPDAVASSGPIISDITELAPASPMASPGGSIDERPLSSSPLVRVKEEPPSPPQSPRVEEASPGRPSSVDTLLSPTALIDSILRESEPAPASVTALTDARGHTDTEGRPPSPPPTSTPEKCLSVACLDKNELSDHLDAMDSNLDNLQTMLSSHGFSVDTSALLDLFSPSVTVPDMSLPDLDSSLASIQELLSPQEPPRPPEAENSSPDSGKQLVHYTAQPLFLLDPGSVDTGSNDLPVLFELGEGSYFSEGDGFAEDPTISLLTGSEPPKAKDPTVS

As to CGACCT, the binding signal in the experiment with FLI1 is 1.44 fold enrichment (6-mer frequency, TF over GST control); with ELK1 it was 1.44 fold enrichment (6-mer frequency, TF over GST control); with GABPA it was 1.54 fold enrichment (6-mer frequency, TF over GST control); with ERG, 1.46 fold enrichment (6-mer frequency, TF over GST control); in the experiment with ELF1, 1.6 fold enrichment (6-mer frequency, TF over GST control); with EHF, 1.39 fold enrichment (6-mer frequency, TF over GST control). The binding signal was 1.4 fold enrichment (6-mer frequency, TF over GST control) with SPI1; 1.63 fold enrichment (6-mer frequency, TF over GST control) with SPIB; 1.7 fold enrichment (6-mer frequency, TF over GST control) with ELK3; 1.59 fold enrichment (6-mer frequency, TF over GST control) with FEV; 1.61 fold enrichment (6-mer frequency, TF over GST control) in the experiment with ETV5; 1.35 fold enrichment (6-mer frequency, TF over GST control) in the experiment with HSF1. Besides, the binding signal is 1.41 fold enrichment (6-mer frequency, TF over GST control) in the experiment with SPIC; 1.61 fold enrichment (6-mer frequency, TF over GST control) with ELF4; 1.56 fold enrichment (6-mer frequency, TF over GST control) with ELK4; 1.73 fold enrichment (6-mer frequency, TF over GST control) in the experiment with ETV2; 1.45 fold enrichment (6-mer frequency, TF over GST control) with ELF3; 1.21 fold enrichment (6-mer frequency, TF over GST control) with CRX. Also, the binding signal with ETV1 is 1.55 fold enrichment (6-mer frequency, TF over GST control).
